Reference: PubChem BioAssay (NCATS)
Results filed as inconclusive are left out. Where a call stands in place of a potency, no number is given. Activity calls are given as the source filed them. Calls come from the whole dose curve; as a rule, active = well fitted inhibition curve with a large enough effect; inconclusive = small, poorly fitted or top-dose-only effect; inactive = no such curve, though single readings can be large or run the other way. *1 amine or outer side, *2 acyl side, *3 side chain or, on linkers, in order; H or OH if unused. Where a SMILES comes first, the peptide text is derived from it. Bridges are numbered along the chain shown (N, C = ends). X6 = O=C(CCC[*:2])[*:1]

Legend:
[1] = system: Zika virus NS2B-NS3 protease (unlinked complex); assay: Primary screen GU Rhodamine qHTS for Zika virus inhibitors: Unlinked NS2B-NS3 protease assay (AID 1347159); note: nearly all actives have a fitted effect of over 60% in size; note: potency is the fitted concentration of half-maximal effect
Procedure, shortened: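 Unlinked NS2B/NS3, 25 nM; Rhod110 peptide, 1.5 microM; compounds, up to 114 microM. Reaction run 15 min at RT in 10 mM Tris-HCl pH 8.0, 0.01% Tween 20; kinetic fluorescence change fitted with a 4-parameter Hill model.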

[2] = system: Zika virus NS2B-NS3 protease (linked construct); assay: Primary screen NINDS Rhodamine qHTS for Zika virus inhibitors (AID 1347160); note: nearly all actives have a fitted effect of over 55% in size
Procedure, shortened: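 Single-chain NS2B-NS3 protease, 25 nM, pH 8.0; compounds preincubated 15 min. Activity: Rhodamine110 release from 1.5 microM substrate over 15 min, room temperature, data fitted to 4-parameter Hill.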

Row | Compound | Potency [1] | Potency [2] | activity change, negative = inhibition [1] | activity change, negative = inhibition [2]
1 | Nc1c(Br)cc(Br)cc1CNC1CCC(O)CC1 (stereo not given) | inactive | inactive |  | 
2 | CCC(C)C(=O)O[C@@H]1[C@@H](O)[C@@H](O[C@H]2O[C@H](CO)[C@@H](O)[C@H](O)[C@H]2O)O[C@H](CO)[C@H]1O (stereo not given in full) | inactive | inactive |  | 
3 | O=C(NCC(=O)N1CC[C@H](NC2CCC(O)(c3ccc(-c4ncccn4)cn3)CC2)C1)c1cccc(C(F)(F)F)c1 (stereo not given in full) | inactive | inactive |  | 
4 | COC(=O)[C@@]1(O)C=CC[C@@H]2[C@@]3(C)C[C@@H](c4ccoc4)OC(=O)[C@H]3CC[C@]21C | inactive | inactive |  | 
5 | C[C@H]1[C@H](C)CC[C@]2(C(=O)O)CC[C@]3(C(=O)O)C(=CCC4[C@@]5(C)CC[C@H](O[C@@H]6O[C@H](C)[C@@H](O)[C@H](O)[C@H]6O)C(C)(C)C5CC[C@]43C)[C@H]12 (stereo not given in full) | inactive | inactive |  | 
6 | C=C(C)[C@@H]1CC[C@](C)(O)[C@@H](OC(=O)c2ccccc2)C1 | inactive | inactive |  | 
7 | CC(C)(O)CNc1nc(Nc2ccnc(C(F)(F)F)c2)nc(-c2cccc(C(F)(F)F)n2)n1 | inactive | inactive |  | 
8 | C=CC(C)(O)CO[C@@H]1O[C@H](CO)[C@@H](O)[C@H](O)[C@H]1O (stereo not given in full) | inactive | inactive |  | 
9 | CC(C)[C@H]1CCC(CO)=C[C@@H]1/C=C(\CO)C(=O)O | inactive | inactive |  | 
10 | C=C[C@H]1[C@H](O[C@@H]2O[C@H](CO)[C@@H](O)[C@H](O)[C@H]2O)OC=C(C(=O)OC)[C@H]1C[C@@H]1N[C@H](C(=O)O)Cc2c1[nH]c1ccccc21 | inactive | inactive |  | 
11 | CC(=O)O[C@H]1[C@H](C)[C@@H](O)[C@H]2[C@@H]1C=C(C(=O)O)[C@H]1C[C@@H]3[C@H]([C@H]21)[C@H]1C(=O)O[C@@H]2CC[C@@]3(C)O[C@]1(O)[C@@H]2C | inactive | inactive |  | 
12 | CC(=O)OC1C(O)C(C)=C(CCC(C)CC(=O)O)C2(C)CCCC(C)(C)C12 (stereo not given) | inactive | inactive |  | 
13 | COC1CC(OC2CCC3(C)C(=CCC4C3CCC3(C)C(C(C)O)CCC43O)C2)OC(C)C1OC1OC(C)C(OC2OC(COC3OC(COC4OC(CO)C(O)C(O)C4O)C(O)C(O)C3O)C(O)C(O)C2O)C(OC)C1O (stereo not given) | inactive | inactive |  | 
14 | CC1OC(O[C@H]2[C@@H](O)C[C@@]3(C)C([C@H](O)C[C@]4(C)C3CC=C3C5CC(C)(C)CC[C@]5(C(=O)OC5OC(CO)C(O)C(O)C5OC5OCC(OC6OCC(OC7OCC(O)C(O)C7O)C(O)C6O)C(OC6OCC(O)(CO)C6O)C5O)CC[C@]34C)[C@]2(C)CO)C(O)C(O)C1O (stereo not given in full) |  |  | 27.1% [at 19.1 µM] (inactive) | -1.39% [at 10.7 µM] (inactive)
15 | CC1=C(C)C(=O)OC(C(C)C2C(O)CC3C4C5OC5C5(O)CC(OC6OC(CO)C(O)C(O)C6O)CC(O)C5(C)C4CCC32C)C1 (stereo not given) | inactive | inactive |  | 
16 | COc1ccc([C@H]2Cc3cccc(O)c3C(=O)O2)cc1 | inactive | inactive |  | 
17 | O=c1c2cccnc2n(-c2cccc([N+](=O)[O-])c2)c(=O)n1Cc1ccncc1 | inactive | inactive |  | 
18 | COC(=O)C1=CO[C@@H](O[C@@H]2O[C@H](CO)[C@@H](O)[C@H](O)[C@H]2O)[C@@H]2[C@@H](C)[C@@H](O)C[C@H]12 | inactive | inactive |  | 
19 | C[C@@H]1O[C@@H](O[C@H]2[C@H](OC(=O)[C@]34CCC(C)(C)C[C@H]3C3=CCC5[C@@]6(C)C[C@H](O)[C@H](O[C@@H]7O[C@H](CO[C@@H]8OC[C@H](O)[C@H](O)[C@H]8O)[C@@H](O)[C@H](O)[C@H]7O)C(C)(C)C6CC[C@@]5(C)[C@]3(C)C[C@H]4O)OC[C@@H](O)[C@@H]2O)[C@H](O)[C@H](O[C@@H]2OC[C@](O)(CO)[C@H]2O)[C@H]1O[C@@H]1OC[C@H](O)[C@H](O[C@@H]2OC[C@@H](O)[C@H](O)[C@H]2O)[C@H]1O (stereo not given in full) |  |  | 12.7% [at 19.1 µM] (inactive) | 22.5% [at 10.7 µM] (inactive)
20 | COC(=O)c1cc(CN2CCN(C(=N)N)CC2)cc(C(=O)N2CCN(C(=O)c3ccc(C(=N)N)cc3)CC2)c1 | inactive | inactive |  | 
21 | Cc1c(N2C(=O)c3ccc(C(=O)O)cc3C2=O)c(=O)n(-c2ccccc2)n1C | inactive | inactive |  | 
22 | C[C@@H]1CC[C@]2(C(=O)O)CC[C@]3(C)C(=CCC4[C@]5(C)C(CC[C@]43C)C(C)(C)[C@@H](O)[C@H](O)[C@@H]5O)C2[C@]1(C)O (stereo not given in full) | inactive | inactive |  | 
23 | CCN(c1cc(C#CCN2CCOCC2)cc(C(=O)NCc2c(C)cc(C)[nH]c2=O)c1C)C1CCC(N(C)CCOC)CC1 (stereo not given) | inactive | inactive |  | 
24 | C=C1C2(CCC(=O)OC2(C)C)CC(OC(=O)/C(C)=C/C)C2(C)C13OC14C(=O)OC(C)(C(=O)C12C(=O)OC4C)C3OC(C)=O (stereo not given) | inactive | inactive |  | 
25 | CC(CO[C@@H]1O[C@H](COC(=O)/C=C/c2ccc(O)c(O)c2)[C@@H](O)[C@H](O)[C@H]1O)C1(O)COC(=O)C1 (stereo not given in full) | inactive | inactive |  | 

Row | Compound | Potency [1] | Potency [2] | activity change, negative = inhibition [1] | activity change, negative = inhibition [2]
26 | CNC(=O)COC(=O)NCCC1CCN(c2cccc(C)n2)CC1 | inactive | inactive |  | 
27 | C=C1CCC2C(C)(COC3OC(COC(=O)CC(=O)O)C(O)C(O)C3O)CCCC2(C)C1CCC1=CCOC1=O (stereo not given) | inactive | inactive |  | 
28 | CCCCNC(=O)[C@@H]1Cc2ccccc2N1C(=O)[C@@H](N)CC | inactive | inactive |  | 
29 | CCC(C)(O)C(O)C(=O)OCc1ccc(O[C@@H]2O[C@H](CO)[C@@H](O)[C@H](O)[C@H]2O)cc1 (stereo not given in full) | inactive | inactive |  | 
30 | COC(=O)C1(Cc2ccc(O)cc2)OC(=O)C(OC)=C1c1ccc(O)cc1 (stereo not given) | inactive | inactive |  | 
31 | CC1(C)CCC2(C(=O)OC3OC(COC4OC(CO)C(O)C(O)C4O)C(O)C(O)C3O)CCC3(C)C(=CCC4C5(C)CCC(O)C(C)(C(=O)O)C5CCC43C)C2C1O (stereo not given) | inactive | inactive |  | 
32 | CC[C@H](C)[C@@H]1NC(=O)[C@H](Cc2ccc(OC)cc2)NC(=O)CCCSC[C@@H](C(=O)N2CCC[C@H]2C(=O)N[C@@H](CC(C)C)C(=O)NCC(N)=O)NC(=O)[C@H](CC(N)=O)NC(=O)[C@H](CCC(N)=O)NC1=O (Y(Me)IQNCPLG-NH2; linker N-5 via X6) | inactive | inactive |  | 
33 | O=C(O[C@H]1[C@@H]2C=CO[C@@H](O[C@@H]3O[C@H](CO)[C@@H](O)[C@H](O)[C@H]3O)[C@@H]2[C@@]2(CO)O[C@@H]12)c1ccc(O)c(O)c1 | inactive | inactive |  | 
34 | COc1ccc(C(OC2OC(CO)C(O)C(O)C2O)C(C)O)cc1 (stereo not given) | inactive | inactive |  | 
35 | C/C=C1/[C@H](O[C@@H]2O[C@H](CO)[C@@H](O)[C@H](O)[C@H]2O)OC=C(C(=O)OC)[C@H]1CC(=O)O[C@@H]1O[C@H](CO)[C@@H](O)[C@H](O)[C@H]1O | inactive | inactive |  | 
36 | OC[C@H]1O[C@@H](n2cnc3c2NC=NC[C@H]3O)C[C@@H]1O | inactive | inactive |  | 
37 | CC1(CO)CC[C@]2(C(=O)O[C@@H]3O[C@H](CO)[C@@H](O)[C@H](O)[C@H]3O)CC[C@]3(C)C(=CCC4[C@@]5(C)CC[C@H](O[C@@H]6O[C@H](C(=O)O)[C@@H](O)[C@H](O)[C@H]6O)C(C)(C)C5CC[C@]43C)C2C1 (stereo not given in full) | inactive | inactive |  | 
38 | Cc1nn(C)c2c1C(c1ccc(C(F)(F)F)cc1)C(C#N)=C(N)O2 (stereo not given) | inactive | inactive |  | 
39 | COc1ccccc1CC(C(=O)O)N(C)C(=O)c1ccccc1 (stereo not given) | inactive | inactive |  | 
40 | C=CCc1ccc(O[C@@H]2O[C@H](CO)[C@@H](O)[C@H](O)[C@H]2O)c(OC)c1 | 12.6 µM (active) | inactive |  | 
41 | COC(=O)[C@@H]1C2CC3c4[nH]c5ccccc5c4CCN3CC2CC[C@@H]1O (stereo not given in full) | inactive | inactive |  | 
42 | CCC(C)(O)C(O)C(=O)OCc1ccc(O[C@@H]2O[C@H](CO)[C@@H](O)[C@H](O)[C@H]2O)c(OC)c1 (stereo not given in full) | inactive | inactive |  | 
43 | O=C(NN1CCCCC1)c1nn(-c2ccc(Cl)cc2Cl)c(-c2ccc(C#Cc3ccc(C(F)(F)F)cc3)s2)c1CNS(=O)(=O)N1CCCC1 | inactive | inactive |  | 
44 | COC(=O)[C@]12C(=O)C(C)=C(O)[C@@]1(C)C(C)=CC1[C@@]34CC[C@@H](OC(C)=O)C(C)(C)C3[C@H](C[C@]12C)OC4=O (stereo not given in full) | inactive | inactive |  | 
45 | C=C1[C@@H]2CC[C@@]3(C)[C@H](c4ccoc4)OC(=O)C[C@]13O[C@H]1CC(=O)C(C)(C)[C@H](CC(=O)OC)[C@]12C | inactive | inactive |  | 
46 | C[C@@H]1O[C@@H](O[C@H]2[C@H](OC(=O)[C@]34CCC(C)(C)C[C@H]3C3=CCC5[C@@]6(C)CC[C@H](O[C@@H]7O[C@H](CO[C@@H]8OC[C@H](O)[C@H](O)[C@H]8O)[C@@H](O)[C@H](O)[C@H]7O)C(C)(C)C6CC[C@@]5(C)[C@]3(C)C[C@H]4O)OC[C@@H](O)[C@@H]2O)[C@H](O)[C@H](O)[C@H]1O[C@@H]1OC[C@H](O)[C@H](O[C@@H]2OC[C@@H](O)[C@H](O)[C@H]2O)[C@H]1O (stereo not given in full) |  |  | -11.8% [at 19.1 µM] (inactive) | -14.5% [at 10.7 µM] (inactive)
47 | CCOc1ccc(C(Nc2ccccn2)c2ccc3ccc(C)nc3c2O)cc1C (stereo not given) | inactive | inactive |  | 
48 | C/C=C(\C)C(=O)OC[C@H]1O[C@H](O[C@H]2O[C@H](CO)[C@@H](OC(=O)/C(C)=C/C)[C@H](O)[C@H]2O[C@@H]2O[C@H](CO)[C@@H](O)[C@H](O)[C@H]2O)[C@H](O[C@@H]2O[C@H](CO)[C@@H](O)[C@H](O)[C@H]2O)[C@@H](O)[C@@H]1O | inactive | inactive |  | 
49 | COC1=CC(=O)C[C@@H](C)[C@]12Oc1cc(OC)cc(OC)c1C2=O | inactive | inactive |  | 
50 | COc1cc2c(cc1O)C1(Cc3ccc4c(c3C1=O)OCO4)N(C)CC2 (stereo not given) | inactive | inactive |  | 
